# BCR signal inh: chronic active BCR signaling inhibition | ABC-DLBCL IkBa-CBG/CBR reporter, luminescence ratio, 4 h | AID 493014 | Potency, µM (top dose mostly 46.1 µM), most hits filed as inhibitors | hit rate 0.05% among 340,000; active = well fitted inhibition curve with a large enough effect in the signal ratio, with a control signal flat, not every such curve was filed as active; inconclusive = small, poorly fitted or top-dose-only effect, or effect the other way, or a change in a side signal; the % refers to the signal ratio
#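 Doxycycline induced both beetle luciferases in TMD8 lymphoma cells; IKK-driven degradation limits the IkappaBalpha-fused green signal, while red luminescence normalises for cell number and nonspecific effects. Compounds tested up to 46 uM, 4 hrs.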
# CtBP-E1A blk: blocks the CtBP interaction with E1A | AlphaScreen GST-E1A/His-CtBP binding, 1536-well; stronger effect = lower value | activity change, % (no concentration beside the values) | hit rate 0.49% among 340,000
#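 Steps: dispense buffer (Tris pH 8.0, NaCl 300 mM, TCEP 1 mM, BSA, Tween 20); add 5X protein mix (GST-E1A, His-CtBP, 125 nM each); pin 23 nL compound; 2 h at 37 °C, dark; add 5X beads (50 ug/mL); 1 h; read.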
# Six1-Eya2 inh: Six1/Eya2 interaction inhibition; activity change, % (no concentration beside the values); hit rate 0.56% among 360,000; AlphaScreen GST-Six1/His-Eya2 binding, biochemical; stronger effect = lower value; Q15475+O00167; AID 651725
#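 AlphaScreen with GST-Six1 and His-Eya2 (5X mix: 250 nM and 500 nM), glutathione donor and nickel acceptor beads; buffer 50 mM Tris pH 8.0, 300 mM NaCl, 1 mM TCEP; 1 h at 37 C in the dark.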
# ASM inhibitor: inhibitors of human secretory acid sphingomyelinase. AID 504937. Potency, µM (highest dose often 57.5 µM), actives largely listed as inhibitors. P17405. placental ASM, HMU-PC fluorogenic substrate, 60 min. hit rate 0.006% among 340,000; active = well fitted inhibition curve with a large enough effect; inconclusive = small, poorly fitted or top-dose-only effect; inactive = no such curve, though single readings can be large or run the other way
#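 Steps: dispense placental human ASM, pin compound, wait 10 min at room temperature, add HMU-PC0 substrate at 9 uM final, incubate 60 min at 37 °C, add stop solution raising pH to 10, read fluorescence.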
# TSHR antag: antagonists of human thyroid stimulating hormone receptor; TSHR-expressing cells, TSH-stimulated cAMP HTRF, 2 h; stronger effect = lower value; AID 504810; P16473; activity change, negative = inhibition, % at 11.5 µM; hit rate 0.2% among 330,000;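 active = activity change below a set negative limit, meaning inhibition stronger than a set level, cut at about -70% in these data; inconclusive = activity change between two set negative limits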
#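 Inhibition of cAMP made by TSHR-expressing cells under TSH stimulation (4nM final, EC80; 2 h, 37 deg C) is quantified with a one-step lysis HTRF kit, anti-cAMP cryptate versus cAMP-d2.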
# A number is an active result; . = inactive; ? = inconclusive; / = no result shown; [ ] = remark or other dose. An excerpt weighted towards active compounds, which were near 0.85% of everything screened. Cut-off read from the data, not from the text of the source, unless noted: active = activity change below about -65%; inconclusive = mostly about -30% to -63%; inactive = weaker than that.
SMILES,BCR signal inh,CtBP-E1A blk,Six1-Eya2 inh,ASM inhibitor,TSHR antag
Cc1ccc(S(=O)(=O)N2CCOCC2)cc1C(=O)Nc1nc(-c2ccccn2)cs1,.,.,-85,.,.
NC(=O)c1ccc2c(=O)n3c(-c4cc(Cl)c(N)c(Cl)c4)csc3nc2c1,.,-76,-75,.,.
COCCN1Cc2cccc(C(=O)Nc3ccc(C)c(C)c3)c2C1=O,?,-79,-74,.,.
Cc1oc(C(=O)O)cc1COc1cccc2cccnc12,.,-71.2,?,.,.
NC(=O)C1CCN(c2nc(-c3ccccc3Cl)cs2)CC1,/,/,/,/,.
Nc1nnc(CC(=O)N/N=C/c2ccc(-c3cccc(C(=O)O)c3)o2)s1,.,-71.3,-65.7,.,.
O=C(O)COc1ccc(C=C2SC(=S)N(c3ccccc3)C2=O)cc1,/,-92,.,.,/
CCCCC(=O)N/N=C/c1ccc(Sc2cccc3cccnc23)o1,?,-88,-80,.,.
O=C(Oc1c(CN2CCOCC2)cc(Cl)c2cccnc12)c1ccccc1Cl,?,-91,-93,.,.
Cc1nn(-c2ccc(N3CCOCC3)nn2)c(C)c1CCC(=O)NCc1ccccc1F,.,.,.,.,-105
O=C(N/N=C/C(Cl)=C/c1ccc([N+](=O)[O-])cc1)C(=O)Nc1ccc(C(=O)O)cc1,?,-98.3,.,.,.
c1ccc(-c2ccncc2)nc1,.,.,.,.,.
Cc1cc([N+](=O)[O-])nn1Cc1ccc(C(=O)N/N=C/c2ccc(F)cc2)cc1,.,.,.,.,.
Cc1c(CC(=O)NCCCC(=O)O)c(=O)oc2cc3occ(-c4ccccc4)c3cc12,?,.,?,.,.
COc1ccc(Nc2c([N+](=O)[O-])ccc3c2=NC2(CCCCC2)N=3)cc1,?,-76,-78,.,.
O=C(CSC1=NNC(c2ccccn2)S1)Nc1ccccc1 (stereo not drawn),.,-94.0,-93.9,.,.
Oc1c(C(Nc2nccs2)c2ccc(C(F)(F)F)cc2)ccc2cccnc12 (stereo not drawn),?,?,?,.,.
Cc1c(Cl)cccc1N=Cc1ccc([N+](=O)[O-])s1,?,?,-67.2,.,.
Cc1ncc(CO)c(/C=N/NC(=O)c2ccccc2Br)c1O,?,-82.6,-90.5,.,.
CC(=O)c1ccc(NC(=O)CSc2nnc(-c3ccncc3)n2-c2ccccc2)cc1,.,/,/,/,/
CCOc1ccc(-n2c(=O)c3c(C)c(C(=O)N(C)C)sc3n(CC(=O)Nc3c(C)cc(C)cc3C)c2=O)cc1,.,/,/,/,/
Cc1ccc(-n2ncc3c(Nc4cccc(C)c4C)ncnc32)cc1,.,/,/,/,/
Cc1c(CN(C)C)c2c(n1Cc1ccccc1)C(=O)c1ccc(Br)cc1-2,?,?,-65,?,.
Cc1cc2c(c(=O)n1-c1ccccc1)C1O[C@](c3ccsc3)(Cc3cc(C#N)ccc31)O2,.[9.22 µM],/,/,/,/
CCN(CC)C(=O)c1sc2nc(-c3ccccn3)[nH]c(=O)c2c1C,/,-88.4,-89.9,.,/
SMILES,BCR signal inh,CtBP-E1A blk,Six1-Eya2 inh,ASM inhibitor,TSHR antag
CCOC(=O)C1CCCN(c2ncnc3c2cnn3-c2ccc(C)c(Cl)c2)C1 (stereo not drawn),.,/,/,/,/
O=C(CN1C(=O)NC2NC(=O)NC21)N/N=C/c1ccccc1O (stereo not drawn),.,-89.8,-90.5,.,.
Nc1nc(-c2ccccn2)nc(N)c1Cc1ccccc1F,.,-90,-74,.,.
Cc1ccc(CN2CCc3[nH]c(=S)[nH]c(=O)c3C2)cc1,.,/,.,.,.
Cc1noc(C)c1-c1ccc2ncnc(NCc3cccc(-c4ccccc4)c3)c2c1,?,/,/,/,.
Cc1csc2nc3cc(C(N)=O)ccc3c(=O)n12,.,?,?,.,.
CCOC(=O)C(Sc1nnc2c3ccccc3n(CC)c2n1)C(=O)OCC,.,-71.8,?,.,.
COc1cc(C2CC(=O)Nc3c2c(=O)n(C)c(=O)n3C)cc(OC)c1OC (stereo not drawn),.,/,/,/,/
Cc1nn(-c2ccccc2)c(Cl)c1/C=C1\SC(=S)NC1=O,?,.,.,.,-79.0
COc1ccccc1CNC(=O)Cn1c(-c2ccc(F)cc2)cc(C(C)=O)c1C,.,/,/,/,/
